Values joined by “and” are separate entries in the source; they are usually repeats but may differ in a detail not shown here. Equal values may be shown once. Some compounds were tested as several samples or in several runs, with calls that do not always agree. Active and inactive are the calls of the source. Rule for the calls: active = hit-call score of the fitted dose curve at least 0.9, where 1 is the maximum; inactive = score below 0.9.
Legend:
[1] = target: Transcriptional activator Myb (Homo sapiens) (UniProt P10242); experiment: ATG_Myb_CIS: Attagene CIS-FACTORIAL HepG2 Assay for human Myeloblastosis (Myb) Proto-Oncogene Transcription Factor (AID 2282986); conditions: HepG2 Attagene CIS-FACTORIAL Myb reporter transcription; actives raise or lower the signal
Transcriptional activator Myb (Homo sapiens), sequence (P10242 whole entry, looked up): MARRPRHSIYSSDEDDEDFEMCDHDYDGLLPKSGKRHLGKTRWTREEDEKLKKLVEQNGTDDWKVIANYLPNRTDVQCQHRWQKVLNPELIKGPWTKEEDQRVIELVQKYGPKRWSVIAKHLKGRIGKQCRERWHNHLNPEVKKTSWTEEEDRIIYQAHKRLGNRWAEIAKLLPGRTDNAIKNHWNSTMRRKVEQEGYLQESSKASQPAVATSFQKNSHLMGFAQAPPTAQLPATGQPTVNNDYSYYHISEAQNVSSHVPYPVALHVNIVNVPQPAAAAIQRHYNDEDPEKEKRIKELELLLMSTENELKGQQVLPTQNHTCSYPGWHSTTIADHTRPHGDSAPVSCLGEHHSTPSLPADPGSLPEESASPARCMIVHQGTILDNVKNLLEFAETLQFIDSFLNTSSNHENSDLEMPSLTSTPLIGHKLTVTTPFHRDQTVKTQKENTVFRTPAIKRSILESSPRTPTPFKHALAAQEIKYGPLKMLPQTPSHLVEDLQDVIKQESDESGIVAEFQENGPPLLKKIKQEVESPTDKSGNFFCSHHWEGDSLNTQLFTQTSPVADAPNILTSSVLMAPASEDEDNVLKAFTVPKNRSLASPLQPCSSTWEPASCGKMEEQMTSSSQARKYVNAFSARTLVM
Method in brief: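 Transiently transfected HepG2 cells, treated 24 h. Reporter mRNA quantified by RT-PCR/capillary electrophoresis; bidirectional fit relative to DMSO.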

[2] = target: Nuclear respiratory factor 1 (Homo sapiens) (UniProt Q16656); experiment: ATG_NRF1_CIS: Attagene CIS-FACTORIAL HepG2 Assay for human Nuclear Respiratory Factor 1 (NRF1) Orphan Gene (AID 2282987); conditions: HepG2 NRF1 cis-element reporter, Attagene multiplex; actives raise or lower the signal
Nuclear respiratory factor 1 (Homo sapiens), sequence (Q16656 whole entry, looked up, the tested form may be a part): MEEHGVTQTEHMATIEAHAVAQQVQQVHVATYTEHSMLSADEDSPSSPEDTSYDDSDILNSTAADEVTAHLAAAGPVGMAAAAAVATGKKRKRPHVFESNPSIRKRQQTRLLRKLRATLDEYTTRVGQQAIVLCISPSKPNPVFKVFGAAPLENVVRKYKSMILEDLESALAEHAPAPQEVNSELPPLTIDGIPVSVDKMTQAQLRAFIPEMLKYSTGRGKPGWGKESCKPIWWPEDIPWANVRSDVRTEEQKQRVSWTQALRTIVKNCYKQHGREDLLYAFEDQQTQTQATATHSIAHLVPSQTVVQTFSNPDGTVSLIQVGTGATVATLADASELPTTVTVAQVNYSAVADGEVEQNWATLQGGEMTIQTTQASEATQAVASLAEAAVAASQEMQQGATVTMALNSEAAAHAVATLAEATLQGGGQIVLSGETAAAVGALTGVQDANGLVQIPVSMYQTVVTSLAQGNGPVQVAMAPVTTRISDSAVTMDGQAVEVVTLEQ
Method in brief: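 Cells (HepG2, transient MRTU transfection) are exposed to compound for 24 h, then RNA isolated and reporter mRNA amplified and fluorescently labelled. Fragments are separated by capillary electrophoresis; signal change is fitted bidirectionally relative to DMSO.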

[3] = target: Myc proto-oncogene protein (Homo sapiens) (UniProt P01106); experiment: ATG_Myc_CIS: Attagene CIS-FACTORIAL HepG2 Assay for human Myelocytomatosis (Myc) Proto-Oncogene Transcription Factor (AID 2282990); conditions: HepG2, Attagene cis-reporter transcription factor activity; actives raise or lower the signal
Myc proto-oncogene protein (Homo sapiens), sequence (P01106 whole entry, looked up): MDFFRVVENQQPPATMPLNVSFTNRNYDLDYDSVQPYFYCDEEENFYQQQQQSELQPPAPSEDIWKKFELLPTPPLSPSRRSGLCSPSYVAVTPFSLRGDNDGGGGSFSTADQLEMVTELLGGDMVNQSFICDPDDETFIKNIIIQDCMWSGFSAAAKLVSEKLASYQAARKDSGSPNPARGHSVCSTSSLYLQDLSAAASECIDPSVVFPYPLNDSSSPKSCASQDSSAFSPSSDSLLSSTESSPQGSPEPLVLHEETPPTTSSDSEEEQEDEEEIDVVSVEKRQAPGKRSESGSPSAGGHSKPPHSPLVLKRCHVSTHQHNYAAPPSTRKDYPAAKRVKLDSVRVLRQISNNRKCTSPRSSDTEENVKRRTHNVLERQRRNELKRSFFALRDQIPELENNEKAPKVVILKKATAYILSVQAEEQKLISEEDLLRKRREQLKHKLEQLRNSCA
Method in brief: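 Transiently transfected HepG2 cells bearing cis-promoter reporter units for endogenous transcription factors; 24 h exposure. Reporter mRNA measured by RT-PCR, 6-FAM primer extension, HpaI cut and capillary electrophoresis; bidirectional fit relative to DMSO.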

[4] = ATG_NF_kB_CIS: Attagene CIS-FACTORIAL HepG2 Assay for human Nuclear Factor Kappa B (NF-kB) (AID 2282991); conditions: HepG2 Attagene cis-factorial NF-kB reporter mRNA; actives raise or lower the signal
Method in brief: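 Measures mRNA induction of an NF-kB-responsive cis-element reporter in HepG2 cells transfected with multiple reporter units, sampled 24 h post-dosing; quantified by fluorescence after RT-PCR and capillary electrophoresis, fitted for activation or inhibition against DMSO.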

[5] = ATG_NRF2_ARE_CIS: Attagene CIS-FACTORIAL HepG2 Assay for human Nuclear Factor Erythroid 2 Related Factor 2 (NFR2) response to Antioxidant Response Elements (ARE) (AID 2282992); conditions: HepG2 Attagene ARE/NRF2 reporter, transcription factor activity; actives raise or lower the signal;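 for AC50: reporter mRNA level measured by RT-PCR and capillary electrophoresis fluorescence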
Method in brief: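 Fluorescence intensity of reporter-specific cDNA fragments, separated by capillary electrophoresis, reflects mRNA induction in transfected HepG2 cells at 24 h. Activity is fitted bidirectionally, DMSO serving as baseline.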

[6] = ATG_Oct_MLP_CIS: Attagene CIS-FACTORIAL HepG2 Assay for human Octamer-Binding Transcription Factor (Oct) (AID 2282993); conditions: HepG2 Attagene cis-factorial Oct reporter, mRNA; actives raise or lower the signal
Method in brief: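 Read-out: reporter mRNA via RT-PCR plus capillary electrophoresis of 6-FAM-labelled fragments. Transiently transfected HepG2, 24 h exposure, endogenous TF activity on cis elements. Gain or loss of signal fitted relative to DMSO.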

[7] = BSK_3C_TissueFactor: BioMAP Diversity Plus: 3C Assay for Tissue Factor Biomarker Activity (AID 2282997); conditions: BioMAP 3C HUVEC, tissue factor biomarker readout; actives raise or lower the signal
Method in brief: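 Cells used were primary human umbilical vein endothelial cells. They were dosed with chemical, and after 24 h Tissue Factor was quantified by ELISA. Curves were fitted bidirectionally with DMSO as baseline.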

[8] = BSK_3C_uPAR: BioMAP Diversity Plus: 3C Assay for Urokinase-type plasminogen activator receptor (uPAR) Biomarker Activity (AID 2282998); conditions: BioMAP 3C HUVEC, uPAR biomarker ELISA; actives raise or lower the signal
Method in brief: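 HUVEC primary cells; 24 h post-dose; uPAR by ELISA; gain or loss of signal fitted bidirectionally vs DMSO baseline.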

[9] = ATG_NFI_CIS: Attagene CIS-FACTORIAL HepG2 Assay for human Nuclear Factor I (NFI) (AID 2282989); conditions: HepG2 cis-regulatory reporter, NFI response element transcription; actives raise or lower the signal
Method in brief: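 Read-out: reporter mRNA via RT-PCR plus capillary electrophoresis with fluorescence detection. Transiently transfected HepG2 (endogenous TF activity on cis promoters), 24 h compound exposure; gain or loss of signal fitted against DMSO.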

[10] = target: Cellular tumor antigen p53 (Homo sapiens) (UniProt P04637); experiment: ATG_p53_CIS: Attagene CIS-FACTORIAL HepG2 Assay for human p53 Transcription Factor (AID 2282994); conditions: HepG2 p53 cis-element reporter, Attagene mRNA; actives raise or lower the signal
Cellular tumor antigen p53 (Homo sapiens), sequence (P04637 whole entry, looked up): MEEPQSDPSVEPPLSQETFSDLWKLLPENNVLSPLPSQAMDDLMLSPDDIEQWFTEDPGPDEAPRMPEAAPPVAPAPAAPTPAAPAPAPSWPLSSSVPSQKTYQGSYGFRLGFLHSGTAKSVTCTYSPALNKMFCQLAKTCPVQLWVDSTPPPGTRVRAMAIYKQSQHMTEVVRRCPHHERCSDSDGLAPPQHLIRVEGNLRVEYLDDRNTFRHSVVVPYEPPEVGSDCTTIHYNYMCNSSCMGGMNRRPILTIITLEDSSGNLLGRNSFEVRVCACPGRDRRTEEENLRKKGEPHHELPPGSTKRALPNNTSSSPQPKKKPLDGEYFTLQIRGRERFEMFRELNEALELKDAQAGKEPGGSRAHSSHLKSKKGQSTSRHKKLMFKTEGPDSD
Method in brief: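 Transiently transfected HepG2 (multiple cis reporter transcription units); exposure 24 h; reporter RNA via RT-PCR, 6-FAM extension, 2 h HpaI digest at 37 C, CE detection; DMSO baseline.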

| Compound | outcome [1] | AC50 [2] | outcome [2] | AC50 [3] | outcome [3] | outcome [4] | AC50 [5] | AC50 [6] | outcome [6] | AC50 [7] | AC50 [8] | outcome [9] | outcome [5] | outcome [10] | outcome [7] | outcome [8] | AC50 [4] | AC50 [9] | AC50 [1] |
| --- | --- | --- | --- | --- | --- | --- | --- | --- | --- | --- | --- | --- | --- | --- | --- | --- | --- | --- | --- |
| ClC(Cl)=C(c1ccc(Cl)cc1)c1ccc(Cl)cc1 | inactive | 61.1 µM (active) and 100 µM (active) | inactive | 169 µM (active) and 129 µM (active) | inactive | inactive | 50.7 µM (active) [middle of 4 runs] | 145 µM (active) and 152 µM (active) and 154 µM (active) | inactive | 29.4 µM (active) | 33.4 µM (active) | – | – | – | – | – | – | – | – |
| COS(=O)(=O)OC | inactive | – | inactive | – | inactive | inactive | – | – | inactive | – | – | inactive | inactive | inactive | inactive | inactive | – | – | – |
| CC(c1ccc(O)cc1)(c1ccc(O)cc1)c1ccc(O)cc1 | inactive | 20.2 µM (active) | – | – | inactive | – | 19.6 µM (active) | 11.1 µM (active) | – | – | 32.6 µM (active) | inactive | – | – | inactive | – | 18.9 µM (active) | – | – |
| Oc1ccc(C(c2ccc(O)cc2)(C(F)(F)F)C(F)(F)F)cc1 | inactive | – | inactive | 20.3 µM (active) | inactive | inactive | 11.1 µM (active) [middle of 4 runs] | 16.3 µM (active) and 16.7 µM (active) and 18.1 µM (active) | inactive | 35 µM (active) | 21.9 µM (active) | inactive | – | – | – | – | – | 17.7 µM (active) | – |
| c1ccc(-c2ccccc2)cc1 | inactive | – | inactive | – | inactive | inactive | – | – | inactive | – | – | inactive | inactive | – | inactive | inactive | – | – | – |
| Cc1cc(-c2ccc(N)c(C)c2)ccc1N | inactive | – | inactive | – | inactive | – | – | – | inactive | – | – | inactive | inactive | – | inactive | inactive | – | – | – |
| CCC(=O)O[C@H]1CC[C@H]2[C@@H]3CCC4=CC(=O)CC[C@]4(C)[C@H]3CC[C@]12C | inactive | 122 µM (active) | inactive | 165 µM (active) and 163 µM (active) | inactive | inactive | 158 µM (active) [middle of 4 runs] | 186 µM (active) and 73.4 µM (active) and 100 µM (active) | inactive | 31.4 µM (active) | 24.9 µM (active) | – | – | – | – | – | – | – | 164 µM (active) |
| Cc1cc(O)ccc1Cl | inactive | – | inactive | – | inactive | inactive | – | – | inactive | – | – | inactive | inactive | – | inactive | inactive | – | – | – |
| CCCCCCCCCc1ccc(O)cc1 | inactive | 174 µM (active) | inactive | 69 µM (active) | inactive | inactive | 11.1 µM (active) and 26.6 µM (active) and 14.3 µM (active) | – | inactive | 16.1 µM (active) | 15.5 µM (active) | inactive | – | – | – | – | 68.8 µM (active) | – | 157 µM (active) |
| CCC(C)(CC)c1cc(NC(=O)c2c(OC)cccc2OC)on1 | inactive | – | inactive | – | inactive | inactive | 0.289 µM (active) | 1.64 µM (active) | – | – | – | inactive | – | – | inactive | inactive | – | – | – |
| Oc1ccc(Cl)cc1Cl | inactive | – | inactive | – | inactive | – | 36.3 µM (active) | – | inactive | – | – | inactive | – | – | inactive | inactive | – | – | – |
| Nn1cnnc1 | inactive | – | inactive | – | inactive | inactive | – | – | inactive | – | – | inactive | inactive | – | inactive | inactive | – | – | – |
| O=C(NC(=O)c1cc(F)c(F)cc1Cl)Nc1cc(F)ccc1N1CCC(C(=O)O)CC1 | inactive | – | inactive | – | inactive | – | 16.5 µM (active) | – | inactive | – | – | inactive | – | inactive | inactive | inactive | – | – | – |
| Clc1ccc(Cl)cc1 | inactive | – | inactive | – | inactive | inactive | – | – | inactive | – | – | inactive | inactive | – | inactive | inactive | – | – | – |
| CCCCCCOC(=O)c1ccccc1C(=O)OCCCCCC | inactive | – | inactive | – | inactive | inactive | 16.2 µM (active) | – | inactive | – | – | inactive | – | – | inactive | inactive | – | – | – |
| Clc1ccc(C(c2ccccc2Cl)C(Cl)(Cl)Cl)cc1 (stereo not drawn) | inactive | 120 µM (active) | inactive | 111 µM (active) | inactive | inactive | 41.4 µM (active) and 39.6 µM (active) and 21.3 µM (active) | 70.5 µM (active) and 104 µM (active) and 42.3 µM (active) | inactive | 20.9 µM (active) | 21.3 µM (active) | – | inactive | – | – | – | – | – | – |
